Source: PubChem BioAssay AID1117361 (Southern Research Institute, 2015)
The campaign covered roughly 3,600 compounds. About 900 (25%) were called active. How the calls were made is not given here. Not all results are given here. Where a call stands in place of a potency, no number is given. Potency and affinity values are given separately.

target: Protein Tat (Human immunodeficiency virus type 1 group M subtype B (isolate HXB2)) (UniProt P04608); test: HIV-1 Tat–TAR interaction blockers – biochemical, fluorescence polarization, FAM-labeled TAR RNA, counter-screen for Vif-APOBEC3G degradation inhibitor project, dose response (AID 1117361); settings: Tat-TAR RNA binding; series mostly up to 100 µM

SMILES	outcome
O=C(NCc1ccncc1)c1cnccn1	inactive
COC(=O)c1ccc(NC(=S)NCCC2=CCCCC2)cc1	inactive
CC(=O)Nc1ccc(NC(=O)C(C)OC(=O)CCc2c[nH]c3ccccc23)cc1 (stereo unspecified)	inactive
C/C(=N\NC(=O)c1cnccn1)c1ccc([N+](=O)[O-])cc1	inactive
C=CCN(CC=C)C(=S)NC(=O)c1ccc([N+](=O)[O-])cc1	inactive
CC1=CC(C)(C)N=C(Nc2nc(C)c3cc(C)cc(C)c3n2)N1	inactive
O=C(C/C=N/OCc1c(Cl)cccc1Cl)c1ccc(Cl)cc1	inactive
CC(C)(C)OC(=O)N1CCCC1C(=O)N1CCc2ccccc21 (stereo unspecified)	inactive
O=[N+]([O-])c1ccc2nc(-c3ccccc3)oc2c1	inactive
CC(=O)c1cc2c(cc1NC(=O)CSc1nc3ccccc3o1)OCO2	inactive
CC(=O)NNC(=O)C(O)(c1ccccc1)c1ccccc1	inactive
CCc1ccc(S(=O)(=O)/N=C2\C=CC(=O)c3ccccc32)cc1	inactive
CC(C)c1ccc(S(=O)(=O)/N=C2/C=CC(=O)c3ccccc32)cc1	inactive
CN(C)c1ccc(NC(=O)Nc2cccc(Cl)c2)cc1	inactive
COc1ccc(C(=O)N2CCCN(C)CC2)cc1S(=O)(=O)N1CCCc2ccccc21	inactive
COC(=O)C1=C(C)NC(=O)NC1c1ccc2c(c1)OCO2 (stereo unspecified)	inactive
Cc1ccc(CCNC(=O)C2CCN(S(=O)(=O)c3ccc4c(c3)CCC(=O)N4)CC2)cc1	inactive
CC1CCCC(NC(=O)C2CCC(CNc3c(N4CCCC4)c(=O)c3=O)CC2)C1C (stereo unspecified)	inactive
CCOC(=O)c1c(C)[nH]c(C(=O)COC(=O)CN2C(=O)C3CCCCC3C2=O)c1C (stereo unspecified)	inactive
COc1ccc(C(=O)OCC(=O)c2c(N)n(C)c(=O)n(C)c2=O)cc1OC	inactive
COc1ccc(CC(=O)Oc2ccc(F)c(F)c2)cc1S(=O)(=O)N1CCOCC1	inactive
CC1(C)CCN(Cc2ccccc2)C1CC#N (stereo unspecified)	inactive
COC(=O)c1cnn2c(C)c(Cc3cccc(F)c3)c(C)nc12	inactive

SMILES	outcome
COC(=O)C1CCN(C(=O)NC(C)(C)C)CC1	inactive
COc1cc2oc3ccccc3c2cc1N(CC(=O)N(C)C)S(=O)(=O)c1ccccc1	inactive
CCOc1cc(C2NC(=O)NC(C)=C2C(=O)NCc2ccccc2)c(Cl)cc1O (stereo unspecified)	inactive
Cn1c(N)c(C(=O)CCl)c(=O)n(Cc2ccccc2)c1=O	inactive
O=C(O)c1ccc(S(=O)(=O)c2ccc3c(c2)C(=O)N(Cc2ccco2)C3=O)cc1	inactive
c1ccc(Cn2nnnc2-c2ccco2)cc1	inactive
O=C1c2ccccc2C(=O)N1CCC(c1ccc(F)cc1)c1ccco1 (stereo unspecified)	inactive
CC1CCCCN1C(=O)c1ccc(S(=O)(=O)N2CCCCC2C)cc1 (stereo unspecified)	inactive
COCCn1c(COc2cccc(OC)c2)nnc1SCC(=O)N1CCOCC1	inactive
NC(=O)C[C@@H]1N[C@]2(C(=O)Nc3ccccc32)[C@@H]2C(=O)N(c3cc(C(F)(F)F)ccc3Cl)C(=O)[C@H]12	inactive
CCn1c(C(=O)OC)cc2c1ccn2-c1ccc(F)cc1	inactive
Cc1cccc(N(C(=O)c2ccc(Cl)cc2)C2CS(=O)(=O)CC2OC(=O)c2ccc(Cl)cc2)c1 (stereo unspecified)	inactive
O=C(CSc1nncs1)NC(=O)NCc1ccccc1	inactive
COc1ccccc1C(=O)C1CCCN(Cc2ccc3c(c2)OCCO3)C1 (stereo unspecified)	inactive
COC(=O)c1c(C)[nH]c(C(=O)CSc2ccc(Cl)cc2)c1C	inactive
CC(C)(C)c1ccc(NC(=O)N2CCN(c3ccc([N+](=O)[O-])cn3)CC2)cc1	inactive
Cn1nccc1NC(=O)Nc1ccc(Cl)cc1	inactive
Cn1nc(C(=O)OCC(=O)N2CCc3ccccc32)c2ccccc2c1=O	inactive
Cc1ccc(C2(C(F)(F)F)NC(=O)N3CCN=C3S2)cc1 (stereo unspecified)	inactive
Cc1nc(N2CCN(Cc3ccccc3)CC2)nc2c1C(=O)CCC2	inactive
CCc1cccc(NC(=O)CCS(=O)(=O)c2ccc(Br)cc2)c1	inactive
CCOc1ccc(NC(=O)CCS(=O)(=O)c2ccc(Br)cc2)cc1	inactive
O=C(CCS(=O)(=O)c1ccc(Br)cc1)NCCc1ccccc1	inactive

SMILES	outcome
CCOc1ccccc1NC(=O)CCS(=O)(=O)c1ccc(Br)cc1	inactive
NS(=O)(=O)c1ccc(CCNC(=O)CCS(=O)(=O)c2ccc(Br)cc2)cc1	inactive
COc1ccc(Cl)cc1NC(=O)CCS(=O)(=O)c1ccc(Br)cc1	inactive
Cc1ccccc1OCCC(=O)Nc1ccccc1C(=O)NC1CC1	inactive
OC(c1ccc(Cl)cc1)C(O)c1nc2ccccc2[nH]1 (stereo unspecified)	inactive
CCCCOc1ccc(C(=O)NCC(=O)NCC(=O)OCC)cc1	inactive
CCCCn1nc(C(=O)O)ccc1=O	inactive
COc1ccc(CNC(=O)c2sc3nc4c(c(C(F)(F)F)c3c2N)CCC4)cc1OC	inactive
CC(=O)Nc1ccc(NC(=O)C(C)OC(=O)CC23CC4CC(CC(Br)(C4)C2)C3)cc1 (stereo unspecified)	inactive
CC1CCCN(CC(O)CN2CCN(CC(O)CN3CCCC(C)C3)C(C)C2)C1 (stereo unspecified)	inactive
CCCc1n[nH]c2c1C(=O)C(C(=O)OC)C(C)(C)C2 (stereo unspecified)	inactive
COC(=O)C1C(O)=C(C=Nc2ccc(N)cc2)C(=O)CC1(C)C (stereo unspecified)	inactive
CCCC(=O)C1=C(N(C)c2ccccc2)CC(C)(C)CC1=O	inactive
O=C(Nc1nnc(SCc2c(Cl)cccc2Cl)s1)c1cccc([N+](=O)[O-])c1	inactive
CCOC(=O)N1CCC(Nc2c(-c3ccc(C)cc3)c(=O)c2=O)CC1	inactive
O=C(Cn1cnc2c(cnn2-c2ccc(F)cc2)c1=O)N1CCN(c2ccccc2)CC1	inactive
COc1cc(C2Nc3cccc4cccc(c34)N2)cc(OC)c1OC(C)=O	inactive
COc1cc(C)c(C2NC(=O)c3ccccc3N2)cc1C (stereo unspecified)	inactive
CCOC(=O)c1sc(C)c2c(=O)n(CCc3ccccc3)nnc12	inactive
O=C(/C=C/Nc1ccccc1Br)c1ccccn1	inactive
O=C(CSc1ncn[nH]1)Nc1nc(-c2ccccc2)ns1	inactive
CCOc1cc(NC(=S)NCC(C)C)c(OCC)cc1NC(=O)c1cccs1	inactive
O=C(CSc1ncn[nH]1)Nc1c(Br)cc([N+](=O)[O-])cc1Br	inactive

SMILES	outcome
Cc1ccc(C)c(S(=O)(=O)Nc2ccccc2C(=O)Nc2ccccc2N2CCOCC2)c1	inactive
COc1cccc(OC)c1C(=O)Nc1cc(Cl)ccc1N1CCOCC1	inactive
COc1ccccc1NS(=O)(=O)c1cc(C(=O)NCCN2CCOCC2)ccc1Cl	inactive
CN1CCN(S(=O)(=O)Cc2ccc(Cl)cc2)CC1	inactive
O=C(NCc1ccccc1)/C(=C/c1ccc(OC(F)F)cc1)c1ccccc1	inactive
O=C(CCS(=O)(=O)c1ccc(Br)cc1)N1CCN(c2ccc(F)cc2)CC1	inactive
Cc1ccc(C(C)C)c(OCCCN2CC(C)OC(C)C2)c1 (stereo unspecified)	inactive
COC(=O)c1ccccc1NC(=O)CSCC(=O)Nc1ccccc1	inactive
COC(=O)c1ccccc1NC(=O)C(C)Oc1ccccc1 (stereo unspecified)	inactive
Cc1nnc(-c2cnn(C)c2N)n1Cc1ccc(Cl)cc1	inactive
COc1cc(/C=C2\CC/C(=C\c3cc(OC)c(O)c(OC)c3)C2=O)cc(OC)c1O	inactive
COc1cc(C(=O)OCCN2CCCCC2)ccc1O	inactive
CC12C(=O)N(c3ccccc3C(=O)O)C(=O)C1C1C=CC2C1 (stereo unspecified)	inactive
Cc1nc2ccccc2c2oc(C(=O)N3CCN(C(=O)c4ccco4)CC3)cc12	inactive
Cc1cc(C(=O)N2CCN(CCc3ccccc3)CC2)no1	inactive
CC(=O)c1c(C)[nH]c(C(=O)Nc2ccc(C)c(C)c2)c1C	inactive
CN(C)c1ccc(/C=C/C#N)cc1	inactive
CCC(C(=O)Nc1cc(C(=O)O)ccc1C)c1ccccc1 (stereo unspecified)	inactive
Cc1ccc(S(=O)(=O)N2CCCCC2)cc1C(=O)Nc1ccc2cn[nH]c2c1	inactive
CCC(C)NC(=O)Cc1cn(C)c2ccccc12 (stereo unspecified)	inactive
CCc1nnc(NC(=O)CC(CN(C)S(=O)(=O)c2ccccc2)c2ccccc2)s1 (stereo unspecified)	inactive
C#CCSc1nnc(-c2sc3ccccc3c2Cl)o1	inactive
CCCCOC(=O)CCCN1C(=O)/C(=C2\SC(=S)N(CCCC(=O)OCCCC)C2=O)SC1=S	inactive

SMILES	outcome
O=C(CCn1c(=S)oc2ccccc21)Nc1ccc2c(c1)OCCO2	inactive
Cc1ccc(NC(=O)CCC(=O)NNC(=O)COc2cccc3ccccc23)c(C)c1	inactive
O=C(O)CCCN1C(=O)/C(=C\C(Cl)=C\c2ccccc2)SC1=S	inactive
O=C(CCCCCN1C(=O)c2ccccc2C1=O)Nc1nccs1	inactive
CCc1ccccc1NNC(=O)CCc1ccccc1	inactive
CN(CC(=O)Nc1ccccc1Cl)C(=O)Cn1cc(C(F)(F)F)cc(Cl)c1=O	inactive
Cc1ccc(C)c(NC(=O)CSc2ncnc3nc[nH]c23)c1	inactive
CC(C)(C)c1ccc(-c2nnc(SCCC#N)n2C2CCCC2)cc1	inactive
Cc1nc(C)c2c(c1C(F)(F)F)-c1ccccc1C2(F)F	inactive
O=c1[nH][nH]c(=O)c2nc(Nc3ccccc3)ncc12	inactive
CCc1nc(NCC2CCCN2CC)c2nnn(Cc3ccccc3F)c2n1 (stereo unspecified)	inactive
CCN1CCN(C(=O)C2COc3ccccc3O2)CC1 (stereo unspecified)	inactive
Cc1ccc(N=Nc2ccc(N)cc2C)c(S(N)(=O)=O)c1	inactive
Cc1c(C(=O)O)oc2ccc(S(=O)(=O)N3CCC(C)CC3)cc12	inactive
CCOC(=O)CNc1nc2ccccc2n2c(C)nnc12	inactive
CC(C)c1nc2ccccc2n1CCC(=O)O	inactive
O=C1CN(C(=O)COC(=O)CCSc2ccccc2Cl)c2ccccc2N1	inactive
Cc1ccc(-c2nnc(SCC(=O)N3CC(C)CC(C)C3)o2)cc1C (stereo unspecified)	inactive
Cc1ccc(-n2nnc3c(=O)n(CC(=O)c4ccccc4)cnc32)cc1	inactive
